The results in this text go back to PubChem BioAssay (EPA / NIEHS).

Assay [1] has as its target rat Vasopressin 1 Receptor (V1), Avpr1a (gene 25107) (UniProt P30560). Kind of assay: NVS_GPCR_rV1: NovaScreen (NVS) G Protein-Coupled Receptor Assay for rat Vasopressin 1 Receptor (V1) (AID 2283316). In short, it runs like this:
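Radioligand binding on rat liver membranes, 1.5 h incubation, filter-based scintillation counting. Single 25 uM screen in duplicate; chemicals meeting threshold (e.g. 30% inhibition) run in concentration-response up to 50 uM.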

The target of assay [2] is rat Opioid Receptor, Non-selective Binding, Oprm1 (gene 25601) (UniProt P33535). The assay is described as follows: NVS_GPCR_rOpiate_NonSelective: NovaScreen (NVS) G Protein-Coupled Receptor Assay for rat Opioid Receptor, Non-selective Binding (AID 2283318). The method in brief: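 Rat forebrain membranes, cell-free radioligand binding with filter-based scintillation counting, read 1.5 h after dosing. Primary screen in duplicate at 25 uM; actives retested in concentration series. Loss of signal versus DMSO baseline scored.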

Assay [3] in a line: NVS_IC_rCaDHPRCh_L: NovaScreen (NVS) Ion Channel Assay for rat Calcium Channel, Type L, Dihydropyridine Site (CaDHPRCh_L) (AID 2283320). In short, it runs like this: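 Radioligand binding to dihydropyridine site on rat cortical membranes, filter-based scintillation counting, 1 h after dosing. Screened in duplicate at 25 uM; actives rerun in concentration-response up to 50 uM. Loss of signal versus DMSO baseline.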

For assay [4], the target named is Sodium channel protein type 1 subunit alpha (Rattus norvegicus) (UniProt P04774). The assay is described as follows: NVS_IC_rNaCh_site2: NovaScreen (NVS) Ion Channel Assay for rat Sodium Channel, Site 2 (NaCh) (AID 2283322).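 Further: hit means loss of radioligand binding signal relative to DMSO so AC50 marks displacement.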 In short, it runs like this:
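Membranes: rat forebrain. Format: competitive radioligand displacement, filter separation, scintillation readout, 1 h exposure. Primary screen in duplicate at 25 uM; actives retested in concentration series.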

Assay [5] addresses bovine Gamma-Aminobutyric Acid Type A Receptor BDZ, alpha 5 site (GABARa5), GABRA5 (gene 523515) (UniProt Q08E50). The assay is described as follows: NVS_LGIC_bGABARa5: NovaScreen (NVS) Ligand-Gated Ion Channel Assay for bovine Gamma-Aminobutyric Acid Type A Receptor BDZ, alpha 5 site (GABARa5) (AID 2283323). The protocol: NVS_LGIC_bGABARa5 is a biochemical, single-readout assay that uses extracted gene-proteins from Bovine hippocampal membranes in a tissue-based cell-free assay. Measurements were taken 1 hour after chemical dosing in a 48-well plate.NVS_LGIC_bGABARa5 is one of one assay component(s) measured or calculated from the NVS_LGIC_bGABARa5 assay. It is designed to make measurements of radioligand binding, a form of binding reporter, as detected with scintillation counting signals by Filter-based radiodetection technology.Data from the assay component NVS_LGIC_bGABARa5 was analyzed into 1 assay endpoint. This assay endpoint, NVS_LGIC_bGABARa5, was analyzed in the positive analysis fitting direction relative to DMSO as the negative control and baseline of activity. Using a type of binding reporter, loss-of-signal activity can be used to understand changes in the binding as they relate to the gene GABRA5. Furthermore, this assay endpoint can be referred to as a primary readout, because the performed assay has only produced 1 assay endpoint. To generalize the intended target to other relatable targets, this assay endpoint is annotated to the ion channel intended target family, where the subfamily is ligand-gated ion channel.
Binding assays used specific radioligands (tritiated, iodinated) with non-radioactive competitive displacement ligands in agonist or antagonist protocols (as indicated) and various reference compounds and inhibitors to titrate specific binding to receptors and transporters. Most enzyme assays (CYPs, kinases, phosphatases, proteases, HDACs) used recombinant protein and specific substrates (fluorescence mostly, some colorimetric and radioactive) and inhibitors, followed by a biochemical separation of substrate and product. All assays for the biochemical HTS were initially run in duplicate at a single concentration (10 uM for CYP450 assays and 25 uM for all others). Assay-chemical combinations meeting a pre-defined threshold (e.g., 30% inhibition and other criteria defined below) were then run in singleton concentration-response format with maximum concentration of 20 uM for CYPs and 50 uM for all others. Each assay was run with positive and negative controls, and concurrent controls on every plate. The follow-up (secondary) screen tested active chemical-pairs in concentration series, as well as a few additional assays not tested in the primary screen, some selected negative inactives, and several cases re-run in the concentration series for confirmatory purposes.

Assay [6] has as its target rat Neonicotinoid receptor (NNR), Chrna7 (gene 25302) (UniProt Q05941). The assay is described as follows: NVS_LGIC_rNNR_BungSens: NovaScreen (NVS) Ligand-Gated Ion Channel Assay for rat Neonicotinoid receptor (NNR) (AID 2283315). In short, it runs like this:
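Radioligand displacement binding on rat cortical membranes, 2.5 h incubation, filtration and scintillation counting. Loss of specific binding fitted relative to DMSO.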

Assay [7] concerns the target bovine Gamma-Aminobutyric Acid Type A Receptor BDZ, alpha 1 site (GABARa1), GABRA1 (gene 780973) (UniProt P08219). Kind of assay: NVS_LGIC_bGABARa1: NovaScreen (NVS) Ligand-Gated Ion Channel Assay for bovine Gamma-Aminobutyric Acid Type A Receptor BDZ, alpha 1 site (GABARa1) (AID 2283321). How it is done: NVS_LGIC_bGABARa1 is a biochemical, single-readout assay that uses extracted gene-proteins from Bovine cortical membranes in a tissue-based cell-free assay. Measurements were taken 0.75 hour after chemical dosing in a 48-well plate.NVS_LGIC_bGABARa1 is one of one assay component(s) measured or calculated from the NVS_LGIC_bGABARa1 assay. It is designed to make measurements of radioligand binding, a form of binding reporter, as detected with scintillation counting signals by Filter-based radiodetection technology.Data from the assay component NVS_LGIC_bGABARa1 was analyzed into 1 assay endpoint. This assay endpoint, NVS_LGIC_bGABARa1, was analyzed in the positive analysis fitting direction relative to DMSO as the negative control and baseline of activity. Using a type of binding reporter, loss-of-signal activity can be used to understand changes in the binding as they relate to the gene GABRA1. Furthermore, this assay endpoint can be referred to as a primary readout, because the performed assay has only produced 1 assay endpoint. To generalize the intended target to other relatable targets, this assay endpoint is annotated to the ion channel intended target family, where the subfamily is ligand-gated ion channel.
Binding assays used specific radioligands (tritiated, iodinated) with non-radioactive competitive displacement ligands in agonist or antagonist protocols (as indicated) and various reference compounds and inhibitors to titrate specific binding to receptors and transporters. Most enzyme assays (CYPs, kinases, phosphatases, proteases, HDACs) used recombinant protein and specific substrates (fluorescence mostly, some colorimetric and radioactive) and inhibitors, followed by a biochemical separation of substrate and product. All assays for the biochemical HTS were initially run in duplicate at a single concentration (10 uM for CYP450 assays and 25 uM for all others). […]

For assay [8], the target named is rat Glutamate, AMPA Site (AMPA), Gria1 (gene 50592) (UniProt P19490). The assay is described as follows: NVS_LGIC_rAMPA: NovaScreen (NVS) Ligand-Gated Ion Channel Assay for rat Glutamate, AMPA Site (AMPA) (AID 2283324). In short, it runs like this: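 Rat forebrain membranes; radioligand binding read 1 h after dosing by filtration and scintillation counting. Duplicate single-point screen at 25 uM, then concentration-response to 50 uM for threshold hits (e.g. 30% inhibition); loss of signal vs DMSO.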

For assay [9], the target named is Voltage-dependent N-type calcium channel subunit alpha-1B (Rattus norvegicus) (UniProt Q02294). The assay is described as follows: NVS_IC_rCaChN: NovaScreen (NVS) Ion Channel Assay for rat Calcium Channel, Type N (CaChN) (AID 2283317).
A further assay has as its system NCBI gene 24521. The assay is described as follows: NVS_IC_rKATPCh: NovaScreen (NVS) Ion Channel Assay for rat Potassium Channel, ATP-Sensitive (KATPCh) (AID 2283319). The method in brief: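 Rat cortical membranes; radioligand binding at ATP-sensitive K channel site, filter-based scintillation counting 2 h after dosing. Single-point duplicate screen at 25 uM, hits rerun in concentration-response up to 50 uM; loss of signal versus DMSO.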

SMILES strings stand for the structures. Several values for one entry are separate records, joined by “and”; a condition that tells them apart may be missing. Equal values may be shown once. Results filed as inconclusive are left out. Some compounds were tested as several samples or in several runs, with calls that do not always agree. Activity calls are given as the source filed them. How the source made its calls: active means hit-call score of the fitted dose curve at least 0.9, where 1 is the maximum; inconclusive means response in the unintended direction; inactive means score below 0.9.

bovine Gamma-Aminobutyric Acid Type A Receptor BDZ, alpha 1 site (GABARa1), GABRA1 (gene 780973), sequence (P08219 whole entry, looked up): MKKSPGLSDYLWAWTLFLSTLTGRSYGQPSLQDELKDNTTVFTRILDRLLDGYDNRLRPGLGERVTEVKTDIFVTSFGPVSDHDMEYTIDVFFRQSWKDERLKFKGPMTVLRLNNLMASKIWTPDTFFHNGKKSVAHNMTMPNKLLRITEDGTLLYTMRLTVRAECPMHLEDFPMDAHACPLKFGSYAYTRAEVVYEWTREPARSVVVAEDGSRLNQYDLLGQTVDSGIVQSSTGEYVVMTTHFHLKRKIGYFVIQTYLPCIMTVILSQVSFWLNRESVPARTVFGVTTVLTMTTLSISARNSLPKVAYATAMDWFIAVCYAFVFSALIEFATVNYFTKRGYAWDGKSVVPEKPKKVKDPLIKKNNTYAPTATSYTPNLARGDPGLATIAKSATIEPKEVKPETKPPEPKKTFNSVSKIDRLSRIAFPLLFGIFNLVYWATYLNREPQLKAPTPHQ
rat Neonicotinoid receptor (NNR), Chrna7 (gene 25302), sequence (Q05941 whole entry, looked up): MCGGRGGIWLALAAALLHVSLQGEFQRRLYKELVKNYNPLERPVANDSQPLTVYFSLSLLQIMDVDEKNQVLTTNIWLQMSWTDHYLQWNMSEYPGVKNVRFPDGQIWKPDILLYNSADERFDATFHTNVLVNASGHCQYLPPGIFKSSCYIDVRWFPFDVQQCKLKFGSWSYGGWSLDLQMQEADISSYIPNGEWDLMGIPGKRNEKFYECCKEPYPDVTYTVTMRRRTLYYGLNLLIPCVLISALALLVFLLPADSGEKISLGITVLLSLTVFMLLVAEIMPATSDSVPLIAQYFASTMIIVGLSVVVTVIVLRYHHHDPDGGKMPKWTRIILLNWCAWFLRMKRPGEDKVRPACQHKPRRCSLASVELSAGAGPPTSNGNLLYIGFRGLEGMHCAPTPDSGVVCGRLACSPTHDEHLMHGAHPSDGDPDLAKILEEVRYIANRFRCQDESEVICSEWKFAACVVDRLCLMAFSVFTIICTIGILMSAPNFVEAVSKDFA
rat Vasopressin 1 Receptor (V1), Avpr1a (gene 25107), sequence (P30560 whole entry, looked up): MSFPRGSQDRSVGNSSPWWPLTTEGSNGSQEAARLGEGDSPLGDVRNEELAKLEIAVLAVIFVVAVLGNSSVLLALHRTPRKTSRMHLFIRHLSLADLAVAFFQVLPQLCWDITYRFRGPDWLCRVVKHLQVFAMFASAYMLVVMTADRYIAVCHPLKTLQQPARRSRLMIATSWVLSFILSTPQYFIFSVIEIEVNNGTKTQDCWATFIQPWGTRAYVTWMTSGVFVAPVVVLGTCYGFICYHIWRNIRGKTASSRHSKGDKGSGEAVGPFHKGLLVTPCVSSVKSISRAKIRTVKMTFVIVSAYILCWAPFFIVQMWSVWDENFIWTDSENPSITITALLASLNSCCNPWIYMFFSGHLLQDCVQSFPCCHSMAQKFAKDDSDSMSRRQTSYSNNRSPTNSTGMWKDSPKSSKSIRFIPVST
rat Opioid Receptor, Non-selective Binding, Oprm1 (gene 25601), sequence (P33535 whole entry, looked up): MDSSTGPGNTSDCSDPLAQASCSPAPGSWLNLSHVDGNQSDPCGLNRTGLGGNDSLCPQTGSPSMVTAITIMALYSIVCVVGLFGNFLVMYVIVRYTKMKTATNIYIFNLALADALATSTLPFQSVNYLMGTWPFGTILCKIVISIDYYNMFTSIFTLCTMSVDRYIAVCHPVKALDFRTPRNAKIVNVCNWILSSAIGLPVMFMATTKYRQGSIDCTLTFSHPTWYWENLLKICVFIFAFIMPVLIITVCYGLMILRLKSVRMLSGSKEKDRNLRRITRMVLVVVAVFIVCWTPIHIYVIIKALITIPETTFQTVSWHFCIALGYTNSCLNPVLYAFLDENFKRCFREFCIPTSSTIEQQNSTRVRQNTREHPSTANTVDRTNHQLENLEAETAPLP
bovine Gamma-Aminobutyric Acid Type A Receptor BDZ, alpha 5 site (GABARa5), GABRA5 (gene 523515), sequence (Q08E50 whole entry, looked up): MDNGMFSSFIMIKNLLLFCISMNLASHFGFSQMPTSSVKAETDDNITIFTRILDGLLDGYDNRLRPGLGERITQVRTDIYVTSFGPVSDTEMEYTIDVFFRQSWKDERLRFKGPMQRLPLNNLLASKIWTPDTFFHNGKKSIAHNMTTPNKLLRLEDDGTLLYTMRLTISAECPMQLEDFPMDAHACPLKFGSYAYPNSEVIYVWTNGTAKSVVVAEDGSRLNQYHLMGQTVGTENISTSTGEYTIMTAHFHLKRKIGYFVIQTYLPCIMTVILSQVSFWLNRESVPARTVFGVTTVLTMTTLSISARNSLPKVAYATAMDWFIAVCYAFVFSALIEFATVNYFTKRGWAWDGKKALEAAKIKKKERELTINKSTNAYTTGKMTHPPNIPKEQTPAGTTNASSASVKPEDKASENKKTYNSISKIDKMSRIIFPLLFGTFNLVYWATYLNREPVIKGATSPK
rat Glutamate, AMPA Site (AMPA), Gria1 (gene 50592), sequence (P19490 whole entry, looked up): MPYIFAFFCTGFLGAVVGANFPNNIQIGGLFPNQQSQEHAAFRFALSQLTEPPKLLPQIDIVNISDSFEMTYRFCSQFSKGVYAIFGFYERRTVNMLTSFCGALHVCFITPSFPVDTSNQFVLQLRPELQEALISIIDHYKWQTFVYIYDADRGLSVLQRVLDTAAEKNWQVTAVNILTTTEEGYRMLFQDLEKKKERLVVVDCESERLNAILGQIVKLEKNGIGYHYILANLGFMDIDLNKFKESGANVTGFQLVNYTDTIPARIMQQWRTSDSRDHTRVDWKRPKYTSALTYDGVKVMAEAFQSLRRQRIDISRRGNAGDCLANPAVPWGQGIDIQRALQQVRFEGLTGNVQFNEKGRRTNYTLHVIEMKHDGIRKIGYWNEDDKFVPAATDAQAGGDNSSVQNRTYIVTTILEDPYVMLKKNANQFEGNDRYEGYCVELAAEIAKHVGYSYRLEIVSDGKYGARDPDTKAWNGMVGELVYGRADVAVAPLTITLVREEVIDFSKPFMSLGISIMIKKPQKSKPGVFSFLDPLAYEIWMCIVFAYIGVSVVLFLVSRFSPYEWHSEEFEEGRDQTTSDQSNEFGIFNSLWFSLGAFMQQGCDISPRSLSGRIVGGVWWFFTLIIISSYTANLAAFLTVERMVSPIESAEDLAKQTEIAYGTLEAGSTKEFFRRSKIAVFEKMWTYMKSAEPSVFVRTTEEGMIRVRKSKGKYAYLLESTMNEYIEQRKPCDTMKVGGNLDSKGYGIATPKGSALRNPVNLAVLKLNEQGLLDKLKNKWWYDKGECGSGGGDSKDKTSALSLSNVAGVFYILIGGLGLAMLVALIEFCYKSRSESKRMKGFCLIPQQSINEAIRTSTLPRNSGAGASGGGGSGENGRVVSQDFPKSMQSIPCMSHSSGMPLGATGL

In the case of `Oc1ccc(Cl)cc1Cc1ccccc1`, the results for the AC50 in [1], in assay [3] and in assay [4] were 7.33 µM (active), 30.2 µM (active) [middle of 7 runs] and 10.9 µM (active), respectively. Moreover, the molecule was called inactive in assay [1], in assay [2] and in [4].

Turning to `CC[C@H](C)[C@H]1O[C@]2(C=C[C@@H]1C)C[C@@H]1C[C@@H](C/C=C(\C)[C@@H](O[C@H]3C[C@H](OC)[C@@H](O[C@H]4C[C@H](OC)[C@@H](O)[C@H](C)O4)[C@H](C)O3)[C@@H](C)/C=C/C=C3\CO[C@@H]4[C@H](O)C(C)=C[C@@H](C(=O)O1)[C@]34O)O2` (tested in a mixture with another compound), the half-maximal activity concentration (AC50) in [3] was 4.89 µM (active); in assay [5], 8.26 µM (active).

Turning to `COP(=S)(OC)Oc1ccc([N+](=O)[O-])cc1`, the molecule was classed as inactive in assay [6] and in assay [7].

On to `O=C(NC(=O)c1c(F)cccc1F)Nc1ccc(OC(F)(F)C(F)OC(F)(F)F)c(Cl)c1` (stereo unspecified), for which the call in [5] was inactive.

Regarding `CNC(=O)/C=C(\C)OP(=O)(OC)OC`, the result in assay [5] was inactive.

As to `COP(=S)(OC)Oc1ccc(SC)c(C)c1`, in assay [6], the call was inactive.

Consider `Cc1cc(C)nc(NC(=O)NS(=O)(=O)c2ccccc2C(=O)OC2COC2)n1`, for which the result in assay [8] was inactive.

Regarding `CCCN(CCOc1c(Cl)cc(Cl)cc1Cl)C(=O)n1ccnc1`, the values for the AC50 in assay [1], in [2] and in [4] were 6.02 µM (active), 14.8 µM (active) and 14.3 µM (active), respectively. Further, the outcome in [3] was inactive.

Consider `CC(C)(C)C(O)/C(=C\c1ccc(Cl)cc1Cl)n1cncn1` (stereo unspecified), for which the result in [9] and in assay [2] was inactive.

For the molecule `CC(C)N(C(=O)COc1nnc(C(F)(F)F)s1)c1ccc(F)cc1`, in assay [7], the AC50 was 14.2 µM (active).

Turning to `N#Cc1c(Cl)c(Cl)c(Cl)c(C#N)c1Cl`, the result in assay [9] was inactive.

On to `C[C@H]1[C@H](c2ccc(Cl)cc2)SC(=O)N1C(=O)NC1CCCCC1`, for which the outcome in assay [6] was inactive.

Regarding `COP(=O)(OC)OC=C(Cl)Cl`, the outcome in assay [9] was inactive.

Turning to `CC(C)(C)C(O)C(Oc1ccc(Cl)cc1)n1cncn1` (stereo unspecified), the AC50 in assay [1] was 3.04 µM (active) and 27.7 µM (active).

Turning to `[2H]C1([2H])[n+]2ccccc2-c2cccc[n+]2C1([2H])[2H]`, the call in assay [7] was inactive.

For `O=S(=O)(O)C(F)(F)C(F)(F)C(F)(F)C(F)(F)C(F)(F)C(F)(F)C(F)(F)C(F)(F)F`, the result in assay [3] and in assay [4] was inactive.

As for `O=C(Nc1ccccc1)Nc1cnns1`, in [5], the AC50 is 7.77 µM (active). For the same molecule, the molecule was called inactive in [8].

Regarding `Oc1cc(Cl)ccc1Oc1ccc(Cl)cc1Cl`, the half-maximal activity concentration (AC50) in [1] was 3.23 µM (active) and 12.1 µM (active). Also, the result in assay [2] and in assay [4] was inactive.

Turning to `O=[N+]([O-])/N=C1\NCCN1Cc1ccc(Cl)nc1`, the AC50 in assay [6] is 10.9 µM (active).

On to `CCOC1Oc2ccc(OS(C)(=O)=O)cc2C1(C)C` (stereo unspecified), for which the molecule was called inactive (in assay [6]; with NCBI gene 24521).
